# Results filed as inconclusive are left out. The source made the active and inactive calls. Calls come from the whole dose curve; as a rule, active = well fitted inhibition curve with a large enough effect; inconclusive = small, poorly fitted or top-dose-only effect; inactive = flat fitted curve, though single readings scatter.
# Target: Calcium and integrin-binding protein 1 (Homo sapiens) (UniProt Q99828)
# Test: Primary qHTS for Identification of Calcium Integrin Binding Protein 1 (CIB1) Competitor (AID 1508620); note: top concentration of the series differs between compounds
# Settings: CIB1-GST / FITC-alphaIIb peptide fluorescence polarization; series mostly up to 114 µM; activity change, negative = inhibition: at the top concentration
# Procedure, shortened: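 Fluorescence polarization competition: GST-tagged CIB1 (1 uM final) preincubated with compound 15 min at room temperature, then FITC-labelled alphaIIb peptide (100 nM final) added. After 15 min at room temperature, polarization read at Ex 480/Em 540.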
# % is set by controls: 0 for no effect and ±100 for the full control effect.
# Chain of Calcium and integrin-binding protein 1 (Homo sapiens) (Q99828 whole entry, looked up): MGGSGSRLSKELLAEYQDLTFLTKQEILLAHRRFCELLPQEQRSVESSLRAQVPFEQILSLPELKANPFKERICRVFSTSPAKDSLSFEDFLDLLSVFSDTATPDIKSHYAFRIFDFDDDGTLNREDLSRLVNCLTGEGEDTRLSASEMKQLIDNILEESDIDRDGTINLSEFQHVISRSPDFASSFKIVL
Compound,"activity change, negative = inhibition",Potency
N#Cc1cccc(-c2noc(-c3ccccc3F)n2)c1,2.85% (inactive),
COc1cccc(C2c3c(ncn(-c4ccccc4Br)c3=N)Oc3ccc4ccccc4c32)c1 (centres undefined),0.941% (inactive),
Oc1cc(Nc2ccc(N3CCCCC3)cc2)cc2cccnc12,-11.9% (inactive),
O=C(Nc1ccc(-c2nc3ccccc3[nH]2)cc1)c1ccc2c(c1)OCCO2,5.01% (inactive),
CCCC1CCN(C(=O)CC(c2ccc3c(c2)OCO3)c2c(O)cc(OC)cc2OC)C1 (centres undefined),2.16% [at 228 µM] (inactive),
COc1ccc(C2Nc3ccccc3C(=O)N2Cc2ccc(CNC(=O)CO)cc2)cc1COc1ccc(NC(C)=O)cc1 (centres undefined),-3.04% (inactive),
COc1ccc(C2=Nn3c(nnc3-c3ccccc3F)SC2)cc1OCC1CC1,4.62% (inactive),
CC(=O)N1CCc2cc(S(=O)(=O)Nc3ccc(C)c(C)c3)ccc21,-1.8% (inactive),
CCn1cnc2c(NCCc3cccnc3)nc(C#N)nc21,6.06% (inactive),
C(=Nc1cccnc1)c1cccs1,1.85% (inactive),
Cc1ccnc(NC(=S)N2CCNCC2)c1,-1.7% (inactive),
COc1ccc(C2Nc3ccccc3C(=O)N2Cc2ccco2)cc1COc1ccccc1 (centres undefined),,inactive
Cc1nnc(-c2cnn(C)c2)n1CCCn1ccnc1,-2.87% (inactive),
Cc1c(P(=S)(c2ccccc2)c2ccccc2)c2ccccc2n1CCc1ccccc1,2.03% (inactive),
CCCCN(C)C(=O)Cn1nc(-c2ccc(C(C)(C)C)cc2)ccc1=O,-3.13% (inactive),
N#CNC(=O)c1ccc(-n2cccc2/C=C2\NC(=O)N(CC(=O)Nc3cccc(F)c3)C2=O)cc1,6.07% (inactive),
CCSC1=NS(=O)(=O)c2ccccc21,-1.58% (inactive),
O=C(OCC#CCSc1nnc(-c2cccc3ccccc23)o1)c1ccsc1,1.84% (inactive),
Cc1ccc(NS(=O)(=O)c2cc3c(cc2C)NC(=O)CO3)cc1C,0.574% (inactive),
N#CN1CCC(NS(=O)(=O)c2ccc(F)cc2)C1 (centres undefined),8.48% (inactive),

Compound,"activity change, negative = inhibition",Potency
Cc1ccc(OCCn2c(CCNC(=O)C3CCNCC3)nc3ccccc32)cc1,4.73% (inactive),
CN(C)CCCNC(=O)c1ccc(-c2cnc3c(O)cccc3c2)cc1,-18.9% (inactive),
Cc1cc2c(s1)c1cnn(Cc3c(F)c(F)c(C)c(F)c3F)c(=O)c1n2C,7.83% (inactive),
COc1ccc(C2=Nn3c(nnc3-c3ccccc3Cl)SC2)cc1OC1CCCC1,0.59% (inactive),
C=CCSc1nnc(-c2cccc3ccccc23)o1,5.96% (inactive),
O=C(OCC#CCSc1nnc(-c2cccc3ccccc23)o1)c1cc2ccccc2o1,-3.02% (inactive),
N#Cc1c(-c2cccc(Cl)c2)no[n+]1[O-],-0.861% (inactive),
COc1ccc(C2Nc3ccccc3C(=O)N2Cc2ccccc2)cc1OCc1ccc(NC(C)=O)cc1 (centres undefined),1.35% (inactive),
COc1ccc(CC(=O)Nc2ccc(S(=O)(=O)Nc3cc(C)on3)cc2)cc1OC,-10.3% (inactive),
N/C(=N\c1nnc(-c2ccncc2)s1)Nc1ccc(Cl)c(Cl)c1,7.38% (inactive),
COc1cccc(-c2ccc3ncnc(NCc4ccc5c(c4)OCO5)c3c2)c1,3.55% (inactive),
O=C(Nc1ncc(Cc2ccc(C(F)(F)F)cc2)s1)c1cccc(-c2ccccc2)c1,-3.4% (inactive),
COc1ccc(O)c(-c2nc3ccccc3c(=O)n2Cc2ccccc2)c1,2.78% (inactive),
Cc1nnc(-c2cnn(C)c2N)n1CCCc1ccncc1,2.64% (inactive),
O=S1(=O)N=C(Sc2ccc3c(c2)OCCO3)c2ccccc21,-6.66% (inactive),
Cc1c(C(=O)OCc2ccco2)[nH]c2c1C(=O)CC(c1ccco1)C2 (centres undefined),-10.1% (inactive),
O=C(Nc1ccc(Cl)c(S(=O)(=O)N2CCOCC2)c1)c1ccc(S(=O)(=O)N2CCOCC2)cc1,1.09% (inactive),
Cc1ccsc1CN(C)c1ncnc2ccc(-c3ccc([C@@H](C)O)o3)cc12,,inactive
COc1ccc(C2Nc3ccccc3C(=O)N2Cc2ccccc2)cc1COc1ccc(Cl)cc1 (centres undefined),0.365% (inactive),

# Source: PubChem BioAssay (NCATS)
